# In the supplement of paper PMC8728848:
# The sample as a whole holds a higher share of the strongest signals than the screen did.
# B1: Arath Fbox LD (Arabidopsis thaliana) (protein)
# chain: EFSVWLEKASGKRCLMLSAMNLSIIWGDNPQYWQWIPIPESRFEKVAKLRDVCWFEIRGRTNTRVLSPRTRYSAYIVFKGVDKCYGFQNVAIEAAVGVVGQEPSRRLICFSEAIRRGRRNVVKPKQREDGWMEIELGEFFNDGGIMDNDEIEMSALETKQLNRKCGLIIQGIEIRPAKILAAASFLEQKLISEEDLNSAVDHHHHHH
# How the values were obtained:
# Assay in all cases: glycan array binding signal (z-score within array); higher = stronger binding
# Conditions in all cases: glycan notation: IUPAC condensed, linker removed
# [1] = biological target: GlcNAc(a1-4)Gal(b1-4)GalNAc
# Procedure, shortened: (§1)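 Columns mapping to the same glycan were averaged after glycan names were converted to IUPAC-condensed notation. The data come from 3228 arrays in the Consortium for Functional Glycomics database, limited to those with an available protein sequence. Binding is reported as a within-array Z-score averaged across arrays of one protein sequence and across linkers.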
# [2] = biological target: GlcNAc(b1-3)Gal(b1-4)GlcNAc(b1-3)Gal(b1-4)GlcNAc(b1-2)[GlcNAc(b1-3)Gal(b1-4)GlcNAc(b1-3)Gal(b1-4)GlcNAc(b1-6)]Man(a1-6)[GlcNAc(b1-3)Gal(b1-4)GlcNAc(b1-3)Gal(b1-4)GlcNAc(b1-2)Man(a1-3)]Man(b1-4)GlcNAc(b1-4)[Fuc(a1-6)]GlcNAc
# Procedure, shortened: as §1
# [3] = biological target: Man(a1-2)Man(a1-2)Man(a1-3)Man
# Procedure, shortened: as §1
# [4] = biological target: Man(a1-2)Man(a1-3)[Man(a1-6)]Man(a1-6)[Man(a1-2)Man(a1-3)]Man(b1-4)GlcNAc(b1-4)GlcNAc
# Procedure, shortened: as §1
# Man(a1-6)Man = biological target: Man(a1-6)Man
# Procedure, shortened: as §1
# [5] = biological target: Neu5Ac(a2-3)Gal(b1-3)GlcNAc(b1-2)Man
# Procedure, shortened: as §1
# [6] = biological target: Neu5Ac(a2-3)Gal(b1-3)GlcNAc(b1-2)Man(a1-3)[GlcNAc(b1-4)][Neu5Ac(a2-3)Gal(b1-3)GlcNAc(b1-2)Man(a1-6)]Man(b1-4)GlcNAc(b1-4)GlcNAc
# Procedure, shortened: as §1
# [7] = biological target: Neu5Ac(a2-3)Gal(b1-3)GlcNAc(b1-6)GalNAc
# Procedure, shortened: as §1
# [8] = biological target: Neu5Ac(a2-3)Gal(b1-3)GlcNAc6S
# Procedure, shortened: as §1
# [9] = biological target: Neu5Ac(a2-3)Gal(b1-3)[Neu5Ac(a2-6)]GalNAc
# Procedure, shortened: as §1
# [10] = biological target: Neu5Ac(a2-3)Gal(b1-3)[Neu5Ac(a2-6)]GlcNAc(b1-3)[Fuc(a1-3)[Gal(b1-4)]GlcNAc(b1-6)]Gal(b1-4)Glc
# Procedure, shortened: as §1
# Neu5Ac(a2-3)Gal(b1-4)Glc = biological target: Neu5Ac(a2-3)Gal(b1-4)Glc
# Procedure, shortened: as §1
# [11] = biological target: Neu5Ac(a2-3)Gal(b1-4)GlcNAc(b1-2)[Neu5Ac(a2-3)Gal(b1-4)GlcNAc(b1-6)]Man(a1-6)[Neu5Ac(a2-3)Gal(b1-4)GlcNAc(b1-2)Man(a1-3)][GlcNAc(b1-4)]Man(b1-4)GlcNAc(b1-4)GlcNAc
# Procedure, shortened: as §1
# [12] = biological target: Neu5Ac(a2-3)Gal(b1-4)GlcNAc(b1-3)Gal(b1-4)GlcNAc
# Procedure, shortened: as §1
# [13] = biological target: Neu5Ac(a2-3)Gal(b1-4)GlcNAc(b1-3)[Neu5Ac(a2-3)Gal(b1-4)GlcNAc(b1-6)]GalNAc
# Procedure, shortened: as §1
# [14] = biological target: Neu5Ac(a2-3)Gal(b1-4)GlcNAc(b1-6)[Gal(b1-3)]GalNAc
# Procedure, shortened: as §1
# Neu5Ac(a2-6)Gal = biological target: Neu5Ac(a2-6)Gal
# Procedure, shortened: as §1
# Neu5Ac(a2-6)Gal(b1-4)Glc = biological target: Neu5Ac(a2-6)Gal(b1-4)Glc
# Procedure, shortened: as §1
# [15] = biological target: Neu5Ac(a2-6)Gal(b1-4)GlcNAc
# Procedure, shortened: as §1
# [16] = biological target: Neu5Ac(a2-6)Gal(b1-4)GlcNAc(b1-2)[Neu5Ac(a2-6)Gal(b1-4)GlcNAc(b1-6)]Man(a1-6)[Neu5Ac(a2-6)Gal(b1-4)GlcNAc(b1-2)Man(a1-3)][GlcNAc(b1-4)]Man(b1-4)GlcNAc(b1-4)GlcNAc
# Procedure, shortened: as §1
# [17] = biological target: Neu5Ac(a2-6)Gal(b1-4)GlcNAc(b1-3)GalNAc
# Procedure, shortened: as §1
# [18] = biological target: Neu5Ac(a2-6)GalNAc(b1-4)GlcNAc
# Procedure, shortened: as §1
# [19] = biological target: Neu5Ac(a2-8)Neu5Ac(a2-3)Gal(b1-4)Glc
# Procedure, shortened: as §1
# [20] = biological target: Neu5Ac(a2-8)Neu5Ac(a2-3)Gal(b1-4)GlcNAc
# Procedure, shortened: as §1
# [21] = biological target: Neu5Ac(a2-8)Neu5Ac(a2-8)Neu5Ac(a2-8)Neu5Ac(a2-3)[GalNAc(b1-4)]Gal(b1-4)Glc
# Procedure, shortened: as §1
# [22] = biological target: Neu5Ac9Ac(a2-3)Gal(b1-3)GlcNAc
# Procedure, shortened: as §1
# [23] = biological target: Neu5Gc(a2-3)Gal(b1-3)[Fuc(a1-4)]GlcNAc
# Procedure, shortened: as §1
# [24] = biological target: Neu5Gc(a2-3)Gal(b1-4)GlcNAc(b1-3)Gal(b1-4)GlcNAc(b1-2)Man(a1-3)[Neu5Gc(a2-3)Gal(b1-4)GlcNAc(b1-3)Gal(b1-4)GlcNAc(b1-2)Man(a1-6)]Man(b1-4)GlcNAc(b1-4)GlcNAc
# Procedure, shortened: as §1
# Neu5Gc(a2-6)GalNAc = biological target: Neu5Gc(a2-6)GalNAc
# Procedure, shortened: as §1
# [25] = biological target: Neu5Gc(a2-8)Neu5Gc(a2-3)Gal(b1-4)GlcNAc(b1-3)Gal(b1-4)GlcNAc
# Procedure, shortened: as §1
binder,measurement,setting,value
B1,glycan array binding signal (z-score),[1],0.26
same,glycan array binding signal (z-score),[2],0.126
same,glycan array binding signal (z-score),[3],-0.56
same,glycan array binding signal (z-score),[4],-0.337
same,glycan array binding signal (z-score),Man(a1-6)Man,2.7
same,glycan array binding signal (z-score),[5],2.03
same,glycan array binding signal (z-score),[6],-0.462
same,glycan array binding signal (z-score),[7],-0.64
same,glycan array binding signal (z-score),[8],-0.302
same,glycan array binding signal (z-score),[9],-0.264
same,glycan array binding signal (z-score),[10],-0.662
same,glycan array binding signal (z-score),Neu5Ac(a2-3)Gal(b1-4)Glc,-0.473
same,glycan array binding signal (z-score),[11],-0.407
same,glycan array binding signal (z-score),[12],-0.587
same,glycan array binding signal (z-score),[13],-0.595
same,glycan array binding signal (z-score),[14],-0.599
same,glycan array binding signal (z-score),Neu5Ac(a2-6)Gal,2.83
same,glycan array binding signal (z-score),Neu5Ac(a2-6)Gal(b1-4)Glc,0.791
same,glycan array binding signal (z-score),[15],-0.052
same,glycan array binding signal (z-score),[16],0.015
same,glycan array binding signal (z-score),[17],-0.324
same,glycan array binding signal (z-score),[18],-0.53
same,glycan array binding signal (z-score),[19],-0.516
same,glycan array binding signal (z-score),[20],-0.254
same,glycan array binding signal (z-score),[21],0.508
same,glycan array binding signal (z-score),[22],3.71
same,glycan array binding signal (z-score),[23],-0.502
same,glycan array binding signal (z-score),[24],-0.554
same,glycan array binding signal (z-score),Neu5Gc(a2-6)GalNAc,-0.28
same,glycan array binding signal (z-score),[25],-0.404
